HSP90 inh = HSP90 inhibitors, primary screen, cell lysate, luminescence; Heat shock protein HSP 90 (rabbit reticulocyte lysate; luciferase refolding); Rabbit reticulocyte lysate, luciferase refolding luminescence, 3 h; actives 0.91% (n = 290,000); inhibition, % at 5.6 µM; AID 1789, 2009;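 active = inhibition above the screen-wide mean plus 3 SD, computed separately per campaign, cut at about 16% in these data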;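 also: 0% = DMSO wells and 100% = 60 µM geldanamycin wells; inhibitors lower the luminescence because luciferase stays unfolded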
PG9 binder = binders of HIV-1 gp120 antibody PG9, primary screen, biochemical, TR-FRET. HIV-1 gp120 / PG9 antibody interaction. TR-FRET gp120-PG9 antibody binding. inhibition, % at 6.7 µM. actives 0.43% (n = 360,000). AID 624416, 2012; in the data active = inhibition above about 8.5%
SMARCA2 activ = SMARCA2 (BRM) function activators, primary screen, cell-based, luminescence, high throughput; MG213 cells, MMTV-luciferase reporter, dexamethasone, overnight; actives 1% (n = 370,000); AID 652017, 2013; activation, % at 9.1 µM; in the data active = activation above about 7.8%;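 also: 0% = vehicle wells and 100% = reference activator wells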
HSF1 inh = HSF1 inhibitors in luciferase reporter cells, primary screen, cell-based, NIH3T3, luminescence; NIH3T3-HGL HSE-luciferase, MG132-induced, luminescence 8 h; hits give low values; AID 2098, 2009; activity change, negative = inhibition, % at 7.5 µM (by protocol); actives 0.77% (n = 300,000);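 active = more than half of replicate wells show activity change below -50%, luminescence cut by over half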;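 also: luciferase reports HSF-1 transcriptional activity via heat shock element; 0% = median of DMSO wells and -100% = zero luminescence signal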
GAA850 FXN act = FXN promoter activators, primary screen, cell-based, luciferase luminescence, HEK293 lucGAA850; HEK293 lucGAA850 FXN promoter luciferase reporter, 24 h; percent of 10 µM SAHA response; activation, % at 6 µM; actives 0.56% (n = 360,000); AID 540364, 2011;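 active = activation above the average of all compounds screened plus 3 SD, cutoff fixed separately per campaign, cut at about 7.5% in these data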;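 also: 0% = DMSO wells and 100% = 10 µM SAHA wells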
AI-2 QS modul = Vibrio harveyi AI-2 quorum sensing modulators, primary screen, JMH597 strain, luminescence/OD600 ratio; Vibrio harveyi JMH597 AI-2 luminescence/OD600 ratio, 9 h; hits give low values; strain lacks LuxN and CqsS sensors; 0 = neutral-control median; activity change, % at 7.5 µM; actives 0.4% (n = 300,000); AID 2094, 2009; in the data active = activity change below about -75%, passing the limit was not always enough;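 also: luminescence divided by OD600 gain over 9 h not by final OD600 alone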
PG9 binder conf = binders of anti-gp120 antibody PG9, confirmation, biochemical, TR-FRET | TR-FRET PG9 antibody binding | actives 90% (n = 1,500) | shares compounds with PG9 binder | inhibition, % at 6.7 µM; in the data active = inhibition above about 9%
PGV04 counter = binders of control antibody PGV04, counter-screen for PG9 antibody binder project, biochemical, TR-FRET, distinct HIV envelope site | shares compounds with PG9 binder | inhibition, % at 6.7 µM | TR-FRET PGV04 antibody-gp120 binding | actives 95% (n = 1,500); in the data active = inhibition above about 9.5%
An asterisk follows results filed as active; · = not tested or not shown. In the library only some 3.4% were active in any assay of this set; here they are far more common.

SMILES | HSP90 inh | PG9 binder | SMARCA2 activ | HSF1 inh | GAA850 FXN act | AI-2 QS modul | PG9 binder conf | PGV04 counter
CCn1c(SCc2nc(-c3ccccc3)no2)nnc1-c1ccco1 | 1 | 15* | -4 | 3 | 0 | -12 | 49* | 61*
COc1ccc(NC(=O)c2ccco2)cc1NC(=O)c1ccco1 | -4 | 0 | 0 | 3 | -1 | 7 | · | ·
O=c1[nH]c(/C=C/c2cccc3ccccc23)nc2ccccc12 | 4 | 33* | 3 | 36 | 6 | 52 | 45* | 46*
COC(=O)[C@]12C[C@H](CC(=O)NCc3ccccc3)C(=O)N(Cc3ccccc3)C1=C[C@H](C1CCCC1)O[C@@H]2C | · | 0 | -4 | · | · | · | · | ·
CCn1c(CNC(=O)C2CCCCC2)cc2ccccc21 | 0 | 32* | -2 | 3 | 2 | 4 | 16* | 23*
COc1ccc2c(c1)c(C(=O)CN1CCN(c3ccccc3)CC1)c(C)n2C | -1 | · | · | -4 | · | 17 | · | ·
CC(C)(C)c1csc(NC(=O)C2COc3ccccc3O2)n1 (stereo not drawn) | -2 | -1 | 4 | 25 | 5 | 20 | · | ·
O=C(NCc1ccccc1)OC1CC2CC1[C@H]1CCCCN1C2 (stereo partly drawn) | · | · | -1 | · | · | · | · | ·
COc1ccc(-c2nn(C)c3sc(C(=O)NCc4ccco4)cc23)cc1OC | -4 | 10* | -1 | -1 | -1 | 8 | 13* | 18*
O=C(Nc1cccc(Cl)c1Cl)C1CCN(c2ncccn2)CC1 | -1 | 9.2* | 0 | -9 | -3 | 13 | 13* | 14*
Cc1cc(S(=O)(=O)Nc2ncnc3sccc23)ccc1F | · | 2 | -7 | · | -1 | · | · | ·
Cc1cccc(OC[C@@H](O)CN2CCC(C(O)(c3ccccc3)c3ccccc3)CC2)c1 | · | · | -3 | · | · | · | · | ·
CC(C)C[C@@H](CNCC(=O)[C@H](Cc1ccccc1)NC(=O)c1[nH]cnc1C(=O)N[C@H](CN)CC(C)C)NC(=O)c1nc[nH]c1C(=O)N[C@@H](CC(=O)O)C(=O)O | · | 1 | -1 | · | -1 | · | · | ·
Cc1c2c(nc3c(C(=O)NC4CC4)cnn13)CCCC2 | 0 | 1 | 5 | -1 | 4 | 12 | · | ·
CCOC(=O)[C@]12CCCC3=C1N(CCC3)C(=O)[C@@H](CC(=O)N1CCN(C(=O)C3CC3)CC1)C2 | · | · | -3 | · | · | · | · | ·
COC(=O)c1nn(-c2ccc(C)cc2)c2nnc(Cc3ccccc3)c(=O)n12 | -1 | 23* | 1 | -5 | 2 | 23 | 19* | 28*
COc1ccc(C(=O)Oc2ccc[nH]c2=O)cc1 | 2 | 0 | -2 | 6 | 0 | 13 | · | ·
Cc1ccc(C(=O)OCC(=O)NCc2ccc(Cl)cc2)s1 | · | -1 | -1 | · | 2 | · | · | ·
N#Cc1ccc(S(=O)(=O)N2CCCc3nc(-c4ccccc4)ccc32)cc1 | · | 0 | -1 | · | · | · | · | ·
CCCCCCCCN1C(=O)[C@@H](CC(=O)NCC2CCCCC2)C[C@@]2(C(=O)OC)C1=C[C@H](C(C)(C)C)O[C@@H]2C | · | 0 | 1 | · | · | · | · | ·
Cc1cc(SCC(=O)Nc2ncc(Cl)cc2Cl)nc2ccccc12 | 6 | 12* | -1 | 32 | -1 | 0 | 15* | 20*
Cc1cccc2cc(C#N)c(NCc3ccccc3)nc12 | 3 | 1 | -2 | 1 | 2 | 1 | · | ·
CCN(CC)C(=O)CSc1nnc(-c2ccccn2)n1C | · | · | -6 | · | · | · | · | ·
CC(C)c1ccc(N(CC(=O)NCc2ccc(F)cc2)C(=O)c2snc(C(N)=O)c2N)cc1 | 3 | 11* | -4 | 0 | 1 | 22 | 18* | 23*
CCOc1ccc(N(CC(=O)NCc2ccc(F)cc2)C(=O)c2snc(C(N)=O)c2N)cc1 | 0 | 9.4* | -2 | -3 | -2 | 16 | 18* | 25*
SMILES | HSP90 inh | PG9 binder | SMARCA2 activ | HSF1 inh | GAA850 FXN act | AI-2 QS modul | PG9 binder conf | PGV04 counter
C=CCN1CC(COc2ccc(OC)cc2)OCCS1(=O)=O (stereo not drawn) | · | -1 | -2 | · | · | · | · | ·
COc1cccc(C2C(C(=O)c3cc4cccc(OC)c4o3)=C(O)C(=O)N2c2cc(C)on2)c1OC (stereo not drawn) | 4 | 14* | -1 | -4 | 1 | 15 | 22* | 36*
O=C(CCCn1c(=O)[nH]c2ccc(Br)cc2c1=O)NCc1ccc(Cl)cc1 | 0 | 16* | -2 | -3 | 0 | 5 | 18* | 32*
Cc1ccc(-n2nc3c(c2NC(=O)c2ccco2)CS(=O)(=O)C3)cc1 | -3 | -2 | -1 | -6 | -2 | 21 | · | ·
CCOC(=O)C1CCN(C(=O)COC(=O)CNC(=O)c2sc3ccccc3c2Cl)CC1 | · | 10* | 1 | · | 1 | · | 12* | 16*
CCCc1nc(N2CCOCC2)c(C#N)c2c1CCCC2 | 2 | 0 | -2 | -3 | 4 | 16 | · | ·
CCOC(=O)/C(C#N)=C/c1cc2ccccc2nc1N1CCCCC1 | 1 | 27* | -2 | 8 | 0 | -1 | 25* | 30*
Cc1cc(C)c2nc(SCC(=O)NC(=O)c3cccn3C)cc(C)c2c1 | 0 | 15* | 1 | -2 | 1 | 21 | 13* | 27*
CCOC(=O)CNC(=O)CSc1nc(C(C)C)nc2c1cnn2-c1ccccc1 | · | 8.6* | -8 | · | -1 | · | 10* | 15*
O=C(c1cn(-c2ccccc2)nc1-c1ccc(F)cc1)N1CCOCC1 | 3 | 1 | -6 | -4 | 0 | 11 | · | ·
COC(=O)[C@]12C[C@H](CC(=O)NCCc3ccccc3OC)C(=O)N(Cc3ccc(Cl)cc3Cl)C1=C[C@H](C(C)C)O[C@@H]2C1CC1 | · | · | -3 | · | · | · | · | ·
CCOC(=O)Cn1c(=NC(=O)CSC(C)=O)sc2cc(OC)ccc21 | 1 | 13* | 1 | 8 | 0 | 16 | 18* | 23*
CCOC(=O)c1c(NC(=O)CSc2nc3cc(Cl)ccc3c(=O)n2Cc2ccco2)sc(C(=O)N(C)C)c1C | 1 | 51* | 0 | 117 | 0 | 23 | 9.5* | 23*
NC(=O)NN=C1CCC(O)CC1CC(=O)O (stereo not drawn) | · | -2 | 3 | · | · | · | · | ·
O=C(CSc1nc2ccc(NC(=O)CSc3nnnn3-c3ccccc3)cc2s1)Nc1ccccc1 | 3 | -1 | 1 | 2 | -2 | 15 | · | ·
C=CCN1C(=O)c2cccc3c(N4CCCCC4)ccc(c23)C1=O | -6 | 1 | 2 | 13 | 4 | 7 | · | ·

Screens deposited in PubChem by several laboratories.
